The record followed here is ChEMBL document CHEMBL3988442, “University of Dundee, Small-Polar-MMV Screening Library” (2021).

In all, about 67,000 compounds went through this assay and about 300 (0.45%) showed an effect of 50% or more. The list comes from a sample in which strong results are over-represented; it also holds similar structures and randomly drawn compounds.

In the test the target is Polyketide synthase Pks13 (Mycobacterium tuberculosis (strain ATCC 25618 / H37Rv)) (UniProt I6X8D2). Nature of the test: Mycobacterium tuberculosis Polyketide synthase 13 Thioesterase (PKS13). In kind it is functional. Also noted: scale not given: in the data most compounds retested in dose-response had high values. The following applies: 30 µM.
Chain of Polyketide synthase Pks13 (Mycobacterium tuberculosis (strain ATCC 25618 / H37Rv)) (I6X8D2 whole entry): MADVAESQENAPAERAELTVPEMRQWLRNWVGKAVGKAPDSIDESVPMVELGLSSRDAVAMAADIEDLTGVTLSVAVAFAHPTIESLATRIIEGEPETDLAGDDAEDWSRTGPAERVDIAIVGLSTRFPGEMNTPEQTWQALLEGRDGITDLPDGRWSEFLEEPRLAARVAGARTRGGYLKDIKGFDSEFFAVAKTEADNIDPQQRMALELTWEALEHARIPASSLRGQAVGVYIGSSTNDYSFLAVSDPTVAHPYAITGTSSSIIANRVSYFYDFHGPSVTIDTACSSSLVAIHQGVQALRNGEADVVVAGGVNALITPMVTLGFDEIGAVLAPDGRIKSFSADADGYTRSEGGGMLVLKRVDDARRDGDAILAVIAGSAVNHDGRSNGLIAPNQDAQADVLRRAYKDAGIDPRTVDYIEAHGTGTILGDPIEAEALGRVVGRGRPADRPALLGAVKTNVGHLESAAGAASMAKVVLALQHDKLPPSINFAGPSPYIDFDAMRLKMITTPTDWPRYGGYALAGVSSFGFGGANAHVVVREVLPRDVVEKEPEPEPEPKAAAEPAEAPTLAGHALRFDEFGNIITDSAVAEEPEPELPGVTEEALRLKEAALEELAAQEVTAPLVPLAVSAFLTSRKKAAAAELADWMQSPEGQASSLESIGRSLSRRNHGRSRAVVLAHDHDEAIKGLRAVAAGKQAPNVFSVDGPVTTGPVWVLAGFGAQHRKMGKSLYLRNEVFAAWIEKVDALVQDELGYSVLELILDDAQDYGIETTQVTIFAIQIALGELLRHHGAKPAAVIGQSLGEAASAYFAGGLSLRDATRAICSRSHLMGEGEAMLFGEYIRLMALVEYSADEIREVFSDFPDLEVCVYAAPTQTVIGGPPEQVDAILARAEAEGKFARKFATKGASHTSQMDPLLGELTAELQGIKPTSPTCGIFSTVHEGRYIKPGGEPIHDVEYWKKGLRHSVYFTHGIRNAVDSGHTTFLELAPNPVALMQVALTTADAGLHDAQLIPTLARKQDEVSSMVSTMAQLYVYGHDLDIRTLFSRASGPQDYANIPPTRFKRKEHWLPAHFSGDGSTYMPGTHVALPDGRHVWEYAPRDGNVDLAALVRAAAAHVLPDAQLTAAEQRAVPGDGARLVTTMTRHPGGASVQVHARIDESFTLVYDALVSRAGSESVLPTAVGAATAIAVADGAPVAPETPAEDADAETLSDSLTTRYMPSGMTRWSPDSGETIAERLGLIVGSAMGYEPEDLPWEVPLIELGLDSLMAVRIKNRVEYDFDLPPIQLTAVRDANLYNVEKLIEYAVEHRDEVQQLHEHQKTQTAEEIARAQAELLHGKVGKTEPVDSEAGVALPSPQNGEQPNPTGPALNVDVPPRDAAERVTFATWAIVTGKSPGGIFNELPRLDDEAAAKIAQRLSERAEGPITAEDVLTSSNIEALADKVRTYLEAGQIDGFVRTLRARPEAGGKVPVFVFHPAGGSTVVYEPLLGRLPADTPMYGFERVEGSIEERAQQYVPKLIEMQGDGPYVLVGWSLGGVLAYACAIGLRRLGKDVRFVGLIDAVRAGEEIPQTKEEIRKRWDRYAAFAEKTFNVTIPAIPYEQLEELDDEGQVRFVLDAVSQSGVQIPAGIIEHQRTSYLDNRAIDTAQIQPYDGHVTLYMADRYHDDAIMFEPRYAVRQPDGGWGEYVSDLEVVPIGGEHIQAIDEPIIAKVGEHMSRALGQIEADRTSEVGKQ
Turning to `Cc1n[nH]c(SCC(=O)N2C[C@H]3CC[C@@H]2CN(c2ncccn2)C3)n1`, the Percent Effect is 53.5%. `CN(C)C[C@H]1C[C@@H](CO)CN(C(=O)c2cc(=O)[nH]c3cc(F)ccc23)C1`: the Percent Effect was -20%. The result for `CN(C)C(=O)CN1C[C@@H]2CC[C@H](C1)N(C(=O)CCn1cncn1)C2` reads -4.82%. As to `Cc1noc(C)c1CN1C[C@@H]2OCCN(Cc3cnn(C)c3)[C@@H]2C1`, the Percent Effect was -27.8%.

Regarding `CC(=O)c1ccc(N2CCCC(CO)(CCOc3ccccc3)C2)nc1` (centres undefined), the Percent Effect is 15.6%. The figure for `CC(C)CN1CC[C@@H]2[C@@H]1CCN2C(=O)N(C)C` is -18.3%; for `CCCn1nnc(NCc2ccc(-c3ccc(Br)cc3)o2)n1` it is 50.3%; for `c1ccc(COC[C@H]2CC[C@H]3[C@H](CCN3c3ncccn3)O2)nc1` it is -8.11%. The result for `Cc1cc(C)n(-c2cncc(NCCNC(=O)c3cccnc3)n2)n1` reads 2.44%; that for `COc1ccc(NC(C)C(=O)N2CCCC2)cn1` (centres undefined), 67.9%. With `O=c1[nH]c(NCCO)nc2c1C1(CCCC1)Cc1ccccc1-2`, the Percent Effect was 12.1%.

Consider `N#Cc1cc(C#N)c(SCCC(=O)Nc2ccc(F)cc2)nc1N`, for which the Percent Effect is -20.2%. `Cc1nnsc1C(=O)N1CC[C@H](c2ccccc2)[C@@H]2[C@H]1CCCCN2C`: the Percent Effect stood at 56.9%. As for `CCCn1ncc(CN2C[C@@H]3CCCN3C[C@@H]2Cc2ccccc2)c1C`, the Percent Effect was 21.5%. The result for `O=C(C1CC1)N1CCN2C[C@@H](CO)[C@H](c3ccccc3)[C@H]2C1` reads 2.09%. `Cc1cnn(CC2CN(Cc3nnc(C4CC4)o3)CCO2)c1` (centres undefined): the Percent Effect turned out to be -7.17%. The result for `O=C(C1CC1)N1CC[C@H]2C(=O)N(c3ccsc3)CCO[C@H]2C1` reads -24.6%.

On to `CN(C)C[C@H]1OC[C@@H]2CN(C(=O)NCc3cccnc3)CC[C@@H]21`, for which the Percent Effect came out at 1.8%. Take `O=S(=O)(c1ccccc1)N1C[C@@H]2CCCCN(Cc3cccs3)[C@@H]2C1`: the Percent Effect was -1.03%. As to `CC(NC(=O)NC1CC1)c1nc(-c2ccccc2)cs1` (centres undefined), the Percent Effect is -2.19%. `O=C(Nc1cccnc1)[C@H]1COC[C@H]2CN(C3CCCC3)C[C@H]21`: the Percent Effect amounted to -10.2%. The result for `CC1(C)OCC(CNC(=O)c2cnn(-c3cc(Cl)ccc3Cl)c2N)O1` (centres undefined) reads -5.14%; that for `CCC(Cn1ccc2[nH]c(=O)c(C#N)cc2c1=O)OC` (centres undefined), -9.98%.

On to `CCOCCN1CCN([C@@H]2c3ccccc3C3(CCNCC3)[C@H]2O)CC1`, for which the Percent Effect was 82.6%. `CNC(=O)c1cc2c(nc1NC(C)C)CCN(C(=O)NC(C)C)CC2`: the Percent Effect is 29.7%. Turning to `Cc1nc2c(c(N(C)C)n1)CCN(C(=O)c1ccc(N)nc1)C2`, the Percent Effect amounted to -0.177%. The figure for `CNc1cncc(C2CCCN2c2cc(C)ncn2)n1` (centres undefined) is 55%; for `CC(=O)N1[C@H](Cn2cncn2)C[C@@H]2CN(C(=O)NC3CC3)CC[C@@H]21` it is 12.2%; for `O=C(C1CC1)N1CCN(C(=O)C2CC(=O)N(c3ccccc3Br)C2)CC1` (centres undefined) it is -26.4%. The figure for `Cc1ccc(CNC(=O)C2CCCCN2C(=O)OC(C)(C)C)cn1` (centres undefined) is 56.8%; for `Cc1ccc(CS(=O)(=O)N2CC[C@H]3[C@H]2CCN3C)cc1` it is 37.1%; for `Cn1cc(CN2CCO[C@@H]3CN(C4CCCC4)C[C@@H]3C2)cn1` it is -3.52%. `CSCC[C@@H]1CN2CCC[C@H]2CN1Cc1coc2ccc(Cl)cc2c1=O`: the Percent Effect was -2.59%. The figure for `O=C(C1CCC1)N1C[C@@H]2CC[C@H](C1)N(S(=O)(=O)c1ccccc1)C2` is -44.5%. Regarding `Cc1nn(C)cc1C1=NS(=O)(=O)N(C)C(C(=O)Nc2ccc(Br)cc2)=C1`, the Percent Effect worked out at 57.7%. With `Cc1nc([C@H]2C[C@@H]3CCN(Cc4scnc4C)C[C@H]3O2)no1`, the Percent Effect is -27.4%. `Cc1ccsc1CN1CC[C@H]2OCC[C@@]2(C(=O)N2CCCO2)C1`: the Percent Effect is -17.7%. The figure for `Oc1cccc(CN2C[C@H]3CC[C@@H]2CN(Cc2ccc(F)cc2)C3)c1` is -36.6%; for `Fc1cccc(CN2C[C@@H]3CN(c4ncccn4)C[C@@H]3C2)c1` it is -4.52%; for `COC(=O)Nc1ccc(CNc2cncc(-n3cccn3)n2)cc1` it is 25.1%.

Take `CCCNC(=O)CCNc1cncc(-n2nc(C)cc2C)n1`: the Percent Effect was determined as 52%. The result for `Cn1nccc1CCC(=O)N1CCC(c2cnccn2)CC1` reads -6.75%.

Take `Cn1nccc1NC(=O)c1cccc(CN2C[C@H]3CC[C@@H](C2)N3)c1`: the Percent Effect is -14.8%. The figure for `Cc1nccc(N2CC[C@@H]3[C@@H](CCC(=O)N3CCc3ccccc3)C2)n1` is -11%; for `Cc1nc(CO[C@H]2CN(C(=O)c3ccc[nH]3)[C@@H]3COC[C@H]23)cs1` it is -11.9%. The figure for `CCOCCN1Cc2ncn(C)c2C(COCC2CCOCC2)C1` (centres undefined) is 55.1%. With `Cc1nn(C)cc1-c1ccnc(N(C)Cc2cnn(C)c2)n1`, the Percent Effect is -7.71%. The result for `CN1CCc2ccc(NCc3cccs3)cc2C1=O` reads 126%; that for `CC(=O)c1ccc(N2CCCC(CO)(Cc3ccccc3F)C2)nc1` (centres undefined), -9.09%; that for `CS(=O)(=O)NCc1cc(-c2cc(F)cc(F)c2)nc(N2CCCC2)n1`, 22.1%.

In the case of `O=C(CCc1cc(Cl)no1)N1CCC(c2cc3ncccc3cn2)CC1`, the Percent Effect was found to be 129%. The result for `Cc1cnc(C(=O)N2C[C@H]3CN(Cc4cccnc4)C[C@H]3C2)cn1` reads -17.6%; that for `Cc1cc(CN2CC[C@@H]3[C@@H](CCC(=O)N3CCc3c[nH]cn3)C2)oc1C`, -32.9%; that for `Cc1ncc(CN2CCCC2)c2cc(C(=O)c3ccc(Br)cc3)oc12`, -4.91%.
